GPR151 ag = human GPR151 activation; Q8TDV0; PathHunter beta-arrestin GPR151 cells, luminescence; activation, % at 11.2 µM; hit rate 1% among 650,000; AID 1508602; in the data active = activation above about 4.9%
FBW7 act = activators of human E3 ligase FBW7; hit rate 0.13% among 650,000; AID 1259310; AlphaScreen FBW7–phospho-cyclin E peptide binding, activator screen; normalized activity (activation), % at 26.1 µM; in the data active = normalized activity above about 1.9%;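 note: purified mutant Fbw7 with reduced substrate affinity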
Target sequence (Q969H0 whole entry, looked up): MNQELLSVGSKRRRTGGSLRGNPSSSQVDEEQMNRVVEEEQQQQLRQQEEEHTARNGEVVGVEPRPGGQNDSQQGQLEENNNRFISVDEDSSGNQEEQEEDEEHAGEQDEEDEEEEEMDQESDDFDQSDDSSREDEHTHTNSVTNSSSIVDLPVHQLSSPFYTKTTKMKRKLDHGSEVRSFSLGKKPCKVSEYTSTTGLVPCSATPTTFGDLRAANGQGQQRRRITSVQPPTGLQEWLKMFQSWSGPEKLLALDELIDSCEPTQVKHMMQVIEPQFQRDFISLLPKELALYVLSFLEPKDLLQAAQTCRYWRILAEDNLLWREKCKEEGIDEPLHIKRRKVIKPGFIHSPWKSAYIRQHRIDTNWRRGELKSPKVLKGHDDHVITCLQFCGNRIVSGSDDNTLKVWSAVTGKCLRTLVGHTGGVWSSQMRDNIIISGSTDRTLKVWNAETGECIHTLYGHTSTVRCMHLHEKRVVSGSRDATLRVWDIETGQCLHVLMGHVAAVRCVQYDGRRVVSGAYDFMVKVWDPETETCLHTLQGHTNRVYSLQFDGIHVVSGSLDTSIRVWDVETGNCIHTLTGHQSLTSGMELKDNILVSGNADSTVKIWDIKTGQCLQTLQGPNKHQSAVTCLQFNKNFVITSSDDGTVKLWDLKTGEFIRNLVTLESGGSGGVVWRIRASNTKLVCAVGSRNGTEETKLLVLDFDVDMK
MITF primary = human MITF inhibition, primary screen. O75030. AlphaScreen MITF homodimerization, bead proximity signal. inhibition, % at 2.6 µM. hit rate 0.91% among 650,000. AID 1259374; in the data active = inhibition above about 50%
TEAD-YAP inh = TEAD-YAP interaction inhibition | hit rate 1.4% among 640,000 | HEK-TIYL cells, TEAD-Gal4/YAP UAS-luciferase luminescence | inhibition, % at 9.12 µM; in the data active = inhibition above about 32%
A number is an active result; - = inactive. Most compounds without a hit are left out; they make up all but 3.5% or so of the library.

SMILES | GPR151 ag | FBW7 act | MITF primary | TEAD-YAP inh
COc1cccc(C(=O)/C=C/Nc2cc(Cl)ccc2OC)c1 | - | - | - | -
CCOCCC(=O)N1CCCC(C(=O)OCC)C1 (centres undefined) | - | - | - | -
COc1ccc(Cl)cc1NC1=C(Cl)C(=O)N(Cc2ccccc2)C1=O | - | - | 64 | 72
CC(C)(C)c1ccc(C(=O)Nc2sc3c(c2C(=O)O)CCC3)cc1 | - | - | - | 89
CCOc1cc([N+](=O)[O-])cc(/C=N/NC(=O)c2cc(C(C)(C)C)[nH]n2)c1O | - | - | 66.4 | -
O=C1CC(NNc2ccc([N+](=O)[O-])cc2)C(=O)N1c1ccc(Cl)c(C(F)(F)F)c1 (centres undefined) | - | - | - | -
CCC(=O)Nc1ccc2oc(-c3ccccc3F)nc2c1 | - | - | - | 39.2
CCOc1ccc(NC(=O)c2ccc(F)c(S(=O)(=O)N(CC)CC)c2)cc1 | - | - | - | 37
O=C1NC(=S)S/C1=C\c1ccc(-c2cccc(C(=O)O)c2)o1 | - | - | 70 | -
O=C(Nc1nc(-c2ccccc2)cs1)c1ncn[nH]1 | - | - | - | -
Fc1ccccc1-c1cc(NCCCN2CCOCC2)nc(-c2ccccn2)n1 | - | - | - | 36.5
COc1ccc(CCNc2nc(Nc3ccc4ncccc4c3)nc3nc[nH]c23)cc1 | - | - | - | 50
COc1ccc(-n2nnc(C(=O)Nc3ccccc3SC)c2C)cc1 | - | - | - | -
CCC1=Nc2cc(C(=O)NCCOC)ccc2Sc2ccccc21 | - | - | - | 57
Cc1ccc(Nc2nc(NCc3ccccc3)c3ccccc3n2)cc1 | - | - | - | 36
CCc1ccc(-c2cc(C(=O)N3CCN(Cc4ccccc4)CC3)c3ccccc3n2)cc1 | - | - | - | 65
c1csc(C2CCCN2c2nncc(-c3ccc4c(c3)OCO4)n2)n1 (centres undefined) | - | - | - | -
CC(C)c1ccc(N(C)C(=O)CNC(=O)Cn2cnc3sc4c(c3c2=O)CCCC4)cc1 | - | - | - | -
Cn1nc(CC(=O)Nc2c(F)cccc2F)c2ccccc2c1=O | - | - | - | 41.1
Cc1ccccc1-c1nnn(CC(=O)Nc2ccc(Cl)cc2)n1 | - | - | - | -
Cc1ccc(N2C(=O)c3ccc(Oc4cccc(N)c4)cc3C2=O)c(C)c1 | - | - | - | -
CCCC(=O)Nc1ccc(C(=O)N2CCN(c3ccc([N+](=O)[O-])cc3)CC2)cc1 | - | - | - | -
CN1C(=O)c2cccc(NC(=O)/C=C/c3ccccc3)c2C1=O | - | - | - | -
CC1Cc2cc(-c3csc(NC(=O)Cc4cccs4)n3)ccc2N1S(C)(=O)=O (centres undefined) | - | - | - | 57
CCCNc1ncnc2c1c(-c1ccccc1)cn2-c1ccc(Cl)cc1 | - | - | - | -
SMILES | GPR151 ag | FBW7 act | MITF primary | TEAD-YAP inh
Cc1cc(NC(=O)CSc2nc3ccccc3c(=O)n2CCCN2CCCCC2)n[nH]1 | - | - | - | 84
Cc1cc(NC(=S)N(CCCN2CCCCC2)Cc2ccco2)ccc1Cl | - | - | - | -
CNc1c(C)ccc2c1C(=O)c1ccccc1C2=O | - | - | 83.7 | -
CCOC(=O)c1cnc2c(OC)cccc2c1NCc1ccco1 | - | - | - | 46.3
CSc1nnc(NC(=O)c2ccccc2[N+](=O)[O-])s1 | - | - | - | -
CC1Cc2ccccc2N1C(=O)CSc1nnc(-c2ccccc2)n1C (centres undefined) | - | - | - | -
CN(C)C(=O)CSc1nnc(-c2cccs2)n1CCc1ccccc1 | - | - | - | -
CCNc1cc(N2CCN(CC)CC2)c2noc3c2c1C(=O)c1ccccc1-3 | - | - | 61 | -
COc1ccccc1-n1c(=O)[nH]c2c(C(N)=O)nc(-c3cccc(O)c3)nc21 | - | - | - | 34.0
O=C1CCCN1CCCNc1nc(Nc2cnccn2)nc2c1ncn2C1CCCCC1 | - | - | - | 34.9
O=C(OCc1ccc(Br)cc1)c1ccc(O)cc1 | - | - | - | -
COc1ccccc1CNS(=O)(=O)c1ccc(Oc2ccc(S(=O)(=O)NCc3ccccc3OC)cc2)cc1 | - | - | - | 43
c1csc(CNc2ncnc3nc[nH]c23)c1 | - | - | - | -
CN(C)CCN(Cc1ccccc1)C1CCN(Cc2ccncc2)CC1 | - | - | - | -
O=C(NC(=S)Nc1nc2ccccc2s1)c1ccccc1Cl | - | - | - | 70
CCCOC(=O)CSc1nc2c(cc1C#N)C(=O)CCC2 | - | - | - | -
COc1cccc(/C=N/NC(=O)Cn2c3ccccc3c(=O)c3ccccc32)c1O | - | - | - | 50
c1cc(Nc2nc(Nc3ccc4c(c3)OCO4)c3[nH]cnc3n2)ncn1 | - | 26.9 | - | -
Cc1c([N+](=O)[O-])cc(C(=O)Nc2nccs2)cc1[N+](=O)[O-] | - | - | - | -
O=S(=O)(c1ccc(-c2csc(N/N=C/c3cccs3)n2)cc1)N1CCCC1 | - | - | - | 51.0
Cc1ccc(O)c(NC(=O)c2ccc(N3C(=O)c4ccc([N+](=O)[O-])cc4C3=O)cc2)c1 | - | - | - | 55
O=C(CSc1nc2ccccc2c(=O)n1CCCN1CCCCC1)Nc1ccccc1Cl | - | - | - | -
O=C(CSc1cnc2ccccc2n1)c1ccc(F)cc1 | - | - | - | 49
COc1ccc(CN2CCN(C(=O)c3cc(OC)c(OC)c(OC)c3)CC2)c(OC)c1 | - | - | - | -
COc1ccc2c(c1)c(CC(=O)Nc1ncccc1C)c(C)n2C(=O)c1ccc(Cl)cc1 | - | - | - | -
SMILES | GPR151 ag | FBW7 act | MITF primary | TEAD-YAP inh
c1cnn(CCCNc2nncc(-c3ccc4c(c3)OCO4)n2)c1 | - | - | - | 85
Oc1c(C(Nc2ccccc2)c2ccccn2)ccc2cccnc12 (centres undefined) | - | - | 94 | -
COc1ccc(N2C(N)=C(C#N)C(c3ccc(F)cc3)C3=C2CCCC3=O)cc1 (centres undefined) | - | - | - | 51.2
Cc1cccc(/C=C2\SC(=S)N(CCCC(=O)O)C2=O)c1 | - | - | - | 75
C=CSc1sc(Cl)c(N2CCOCC2)c1[N+](=O)[O-] | - | - | - | -
O=C1C(=O)N(c2cccc(C(F)(F)F)c2)C(c2ccccc2)/C1=C(\O)c1ccccc1 (centres undefined) | - | - | - | -
CN(CCc1ccccc1)C(=O)c1ccc2c(c1)CC(c1nc3ccc(-c4ccnc(N)n4)cc3[nH]1)CO2 (centres undefined) | - | - | - | 73
Oc1ccc(Br)cc1CN1CCN(Cc2ccncc2)CC1 | - | - | 54 | -
OCC1CCCCN1c1nc(-c2cccs2)nc2ccccc12 (centres undefined) | - | - | - | 74.0
Nc1nc(-c2ccc(O)c(O)c2)cs1 | - | - | 79 | -
O=C(Oc1cccc2cccnc12)c1ccc(F)cc1 | - | - | - | -
COc1cccc(CNc2cccc(F)c2)c1OC | - | - | - | -
CC(C)S(=O)(=O)C1=NSC2=NC(=O)/C(=C\c3ccc([N+](=O)[O-])o3)C(=N)N21 | - | - | 53.2 | -
C=CCn1c(C)cc(C2=NNC(=Nc3ccccc3OC)SC2)c1C | - | - | - | 72
COCCNC(=O)c1cc(C)nn1-c1ccccc1 | - | - | - | -
CN1CCN(C(CNS(=O)(=O)c2ccc(Cl)cc2)c2ccc3c(c2)OCO3)CC1 (centres undefined) | - | 2.4 | - | -
Cc1ccc(-n2[nH]c(=O)c(-c3ccccn3)c2C)cc1 | - | - | - | 51.9
COC(=O)c1cc(S(=O)(=O)N(C)c2ccc(C)cc2)c[nH]1 | - | - | - | -
